From PubChem BioAssay (EPA / NIEHS)
Calls of active or inactive are those of the source. Rule for the calls: active = hit-call score of the fitted dose curve at least 0.9, where 1 is the maximum; inactive = score below 0.9.

What was measured:
[1] = read-out: Monokine induced gamma interferon (MIG), CXCL9 (gene 4283); assay: BSK_BE3C_MIG: BioMAP Diversity Plus: BE3C Assay for Monokine induced gamma interferon (MIG) Biomarker Activity (AID 2283035); details: primary human bronchial epithelial cells; actives raise or lower the signal
Method in brief: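 Primary human bronchial epithelial cells treated for 24 h; MIG levels measured by ELISA, fitted bidirectionally versus DMSO. Parallel SRB total-protein staining assessed cytotoxicity.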

[2] = read-out: Transforming growth factor beta 1 (TGFb1), TGFB1 (gene 7040); assay: BSK_BE3C_TGFb1: BioMAP Diversity Plus: BE3C Assay for Transforming growth factor beta 1 (TGFb1) Biomarker Activity (AID 2283036); details: primary human bronchial epithelial cells; actives raise or lower the signal
Method in brief: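 Primary human lung bronchial epithelial cells; compound exposure 24 h; TGF-b1 by ELISA; bidirectional fit, DMSO baseline. Parallel SRB total-protein staining for cytotoxicity.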

[3] = read-out: Plasminogen activator inhibitor-1 (PAI1), SERPINE1 (gene 5054); assay: BSK_BE3C_PAI1: BioMAP Diversity Plus: BE3C Assay for Plasminogen activator inhibitor-1 (PAI1) Biomarker Activity (AID 2283037); details: primary human bronchial epithelial cells; actives raise or lower the signal
Method in brief: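 Primary human lung bronchial epithelial cells; chemical dosing; 24 h; PAI-1 measured by ELISA; bidirectional fit referenced to DMSO as negative control.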

[4] = read-out: urokinase plasminogen activator (uPA), PLAU (gene 5328); assay: BSK_BE3C_uPA: BioMAP Diversity Plus: BE3C Assay for urokinase plasminogen activator (uPA) Biomarker Activity (AID 2283038); details: primary human bronchial epithelial cells; actives raise or lower the signal
Method in brief: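 Using confluent primary human lung bronchial epithelial cultures, we dosed chemicals, waited 24 h, then ran a uPA ELISA, fitting bidirectionally against DMSO.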

[5] = read-out: Urokinase-type plasminogen activator receptor (uPAR), PLAUR (gene 5329); assay: BSK_BE3C_uPAR: BioMAP Diversity Plus: BE3C Assay for Urokinase-type plasminogen activator receptor (uPAR) Biomarker Activity (AID 2283039); details: primary human bronchial epithelial cells; actives raise or lower the signal
Method in brief: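 Human bronchial epithelial primary cells; chemical exposure 24 h; uPAR by ELISA; bidirectional fit vs DMSO control.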

[6] = read-out: Interleukin-6 (IL6), IL6 (gene 3569); assay: BSK_CASM3C_IL6: BioMAP Diversity Plus: CASM3C Assay for Interleukin-6 (IL6) Biomarker Activity for (AID 2283040); details: primary human coronary artery smooth muscle cells; actives raise or lower the signal
[7] = read-out: Interleukin-8 (IL8), CXCL8 (gene 3576); assay: BSK_CASM3C_IL8: BioMAP Diversity Plus: CASM3C Assay for Interleukin-8 (IL8) Biomarker Activity (AID 2283042); details: primary human coronary artery smooth muscle cells; actives raise or lower the signal;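 note: IL-8 protein level quantified by ELISA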
[8] = read-out: Human Leukocyte Antigen - DR isotype (HLADR), HLA-DRA (gene 3122); assay: BSK_CASM3C_HLADR: BioMAP Diversity Plus: CASM3C Assay for Human Leukocyte Antigen - DR isotype (HLADR) Biomarker Activity (AID 2283043); details: primary human coronary artery smooth muscle cells; actives raise or lower the signal;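 note: cell-surface HLA-DR protein level quantified by ELISA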
[9] = read-out: Macrophage colony-stimulating factor (MCSF), CSF1 (gene 1435); assay: BSK_CASM3C_MCSF: BioMAP Diversity Plus: CASM3C Assay for Macrophage colony-stimulating factor (MCSF) Biomarker Activity (AID 2283044); details: primary human coronary artery smooth muscle cells; actives raise or lower the signal;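 note: M-CSF protein amount quantified by ELISA after 24 h exposure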
[10] = read-out: Tissue plasminogen activator (tPA), PLAT (gene 5327); assay: BSK_BE3C_tPA: BioMAP Diversity Plus: BE3C Assay for Tissue plasminogen activator (tPA) Biomarker Activity (AID 2283041); details: primary human bronchial epithelial cells; actives raise or lower the signal
Method in brief: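 Primary human lung bronchial epithelial cultures receive test chemical; after 24 h, tPA is quantified by ELISA, and gain or loss of signal is fitted bidirectionally relative to DMSO baseline.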

Measured: AC50

COP(=S)(OC)Oc1c(Cl)cc(C)cc1Cl
active: [7] 0.213 µM
not listed: [10]
inactive: all other assays above

CC(C)c1ccc(CO)cc1
not listed: [10]
inactive: all other assays above

CC(C)(c1ccccc1)c1ccc(O)c(C(C)(C)c2ccccc2)c1
active: [1] 22.7 µM | [2] 16.8 µM | [3] 14.3 µM | [5] 29.3 µM | [6] 26.4 µM | [10] 14.7 µM | [7] 28.5 µM | [8] 25.8 µM | [9] 25.3 µM

CCC(=O)C(CC(C)N(C)C)(c1ccccc1)c1ccccc1 (centres undefined)
inactive: all assays above

CN(C)N=O
not listed: [10]
inactive: all other assays above

NC(=S)Nc1ccccc1
inactive: all assays above

CCCCC(CC)CO[N+](=O)[O-] (centres undefined)
active: [6] 31.8 µM | [8] 28.2 µM | [9] 29.6 µM
inactive: all other assays above

CC1(C)Cc2cccc(O)c2O1
inactive: all assays above

CCCCCCCCc1ccc(O)cc1
active: [1] 37.7 µM | [2] 30.5 µM | [3] 33.9 µM | [4] 32.7 µM | [5] 32.5 µM | [6] 20.1 µM | [10] 25 µM | [7] 30.1 µM | [8] 20.1 µM | [9] 31.9 µM

CCOP(=S)(OCC)Oc1nc(Cl)c(Cl)cc1Cl
not listed: [10]
inactive: all other assays above

CCN1CCC2(CC1)COc1cc3c(cc12)N(C(=O)c1ccc(-c2ccc(-c4nnc(C)o4)cc2C)cc1)CC3
active: [1] 23.8 µM | [3] 12.5 µM | [4] 18.7 µM | [5] 18.7 µM | [6] 31.7 µM | [7] 27.9 µM | [8] 15.3 µM | [9] 27.4 µM
inactive: [2]

COC(=O)c1sccc1S(=O)(=O)NC(=O)Nc1nc(C)nc(OC)n1
not listed: [4]
inactive: all other assays above

O=C1C2(Cl)C3(Cl)C4(Cl)C(Cl)(Cl)C5(Cl)C3(Cl)C1(Cl)C5(Cl)C24Cl (centres undefined)
active: [1] 9.37 µM | [2] 5.28 µM | [3] 8.29 µM | [4] 5.32 µM | [5] 6.12 µM | [6] 33.5 µM | [10] 3 µM | [7] 35.6 µM | [8] 14.9 µM | [9] 26.6 µM

Oc1ccc(-c2ccccc2)cc1
active: [9] 32.5 µM
not listed: [6] | [10]
inactive: all other assays above

O=c1[nH]c(=O)[nH]c(=O)[nH]1
inactive: all assays above

Nc1ncc([N+](=O)[O-])s1
not listed: [10]
inactive: all other assays above

C=C(C)C(=O)[O][Sn]([CH2]CCC)([CH2]CCC)[CH2]CCC
active: [1] 0.147 µM | [2] 0.146 µM | [3] 0.146 µM | [5] 0.146 µM | [6] 0.148 µM | [10] 0.148 µM | [7] 0.359 µM | [8] 0.148 µM | [9] 0.326 µM

ClC(Cl)=C(Cl)C(Cl)=C(Cl)Cl
active: [3] 20 µM | [4] 20 µM | [6] 3.97 µM
not listed: [10]
inactive: all other assays above

Nc1ccc(-c2ccc(N)c(Cl)c2)cc1Cl
inactive: all assays above

C[C@]12CCC(=O)C[C@@H]1CC[C@@H]1[C@@H]2CC[C@]2(C)[C@@H](O)CC[C@@H]12
not listed: [4]
inactive: all other assays above

O=C(O)C(F)(F)C(F)(F)C(F)(F)C(F)(F)C(F)(F)C(F)(F)F
not listed: [10]
inactive: all other assays above

COc1cc(-c2ccc(N)c(OC)c2)ccc1N
inactive: all assays above

BrCCBr
not listed: [4]
inactive: all other assays above

COP(=S)(OC)Oc1cc(Cl)c(Cl)cc1Cl
active: [3] 8.51 µM | [8] 20 µM | [9] 3.97 µM
not listed: [4]
inactive: all other assays above

O=[N+]([O-])c1ccc2c3c(cccc13)CC2
active: [5] 1.19 µM
not listed: [10]
inactive: all other assays above

NC(=O)O
inactive: all assays above

C(=NC1CCCCC1)=NC1CCCCC1
active: [1] 36.3 µM | [4] 31.8 µM | [5] 20 µM | [6] 36.8 µM | [8] 20 µM | [9] 26.1 µM
inactive: [2] | [3] | [7]

CC(C)(OO)c1ccccc1
not listed: [4]
inactive: all other assays above

CCOC(=O)/C=C(C)/C=C/C[C@@H](C)CCCC(C)C
inactive: [3] | [7]
active: [1] 30 µM | [2] 20 µM | [5] 20 µM | [6] 30.7 µM | [10] 9.78 µM | [8] 18.5 µM | [9] 26.6 µM

O=C(O)C(Cl)(Cl)Cl
inactive: all assays above

CC(=O)[O][Hg][c]1ccccc1
active: [1] 2.01 µM | [2] 0.148 µM | [3] 1.42 µM | [4] 1.06 µM | [5] 1.8 µM | [6] 3.56 µM | [7] 3.6 µM | [8] 0.58 µM | [9] 0.816 µM
